From PubChem BioAssay
Compounds with a hit are over-represented: about 12% of the library has one in this group of screens.
SARS PLpro yeast: SARS-CoV PLP inhibition in yeast | S. cerevisiae expressing SARS-CoV PLpro, growth rescue | Potency, µM (highest dose often 32.9 µM), for inactives: at the highest dose activity, positive = growth rescue, usual class: activators | hit rate 0.19% among 330,000; calls by dose curve; note: 0% is about no effect; nearly all actives have a fitted effect of over 55% in size
Pf growth 48h: P. falciparum growth inhibition at 48 hours (one generation). P. falciparum luciferase growth in erythrocytes, 48 h. AID 504832. Potency, µM (series often up to 28.7 µM), for inactives: at the top dose activity change, negative = inhibition, most hits filed as inhibitors. hit rate 5.9% among 310,000; note: % is set by controls: 0 for no effect and ±100 for the full control effect
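Parasite viability was followed by luminescence of a genomically integrated firefly luciferase. Cultures held 0.1% parasitemia at 2% hematocrit (final), incubated under 5% CO2 at 37 C.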
Pf growth 96h: P. falciparum growth inhibition at 96 hour, primary screen for plastid delayed-death inhibitors. P. falciparum luciferase reporter growth, 96 h. Potency, µM (highest dose often 28.7 µM), inactives show at the top dose activity change, negative = inhibition, hits mostly inhibitors. hit rate 6.9% among 320,000; note: % is set by controls: 0 for no effect and ±100 for the full control effect
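Parasite growth measured via integrated firefly luciferase reporter in P. falciparum. Infected erythrocytes at 2% hematocrit, 0.05% parasitemia final were treated 96 hours at 37 C under 5% CO2, and luminescence was read.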
AMA1-RON2 inh: disrupts binding of P. falciparum AMA1 to RON2 | AlphaScreen AMA1-biotinylated RON2 peptide binding | hit rate 0.2% among 360,000 | Potency, µM (series often up to 58.2 µM), for inactives: at the highest dose activity change, negative = inhibition, actives largely listed as inhibitors;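 note: 0% = vehicle wells and -100% = peptide control; nearly all actives have a fitted effect of over 45% in size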
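AMA1 (3D7) with his tag at 25 nM final met compounds first, then biotinylated RON2 peptide at 25 nM; detection used donor plus acceptor beads, 10 µg/mL apiece, read by AlphaScreen after 30 min at room temperature.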
NS1 inh: influenza NS1 inhibition | Potency, µM (top dose mostly 46.1 µM), for inactives: at the highest dose activity, positive = more growth | hit rate 0.4% among 270,000 | AID 2326; calls by dose curve; note: actives are rising curves; nearly all actives have a fitted effect of over 50% in size
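In this qHTS, NS1 from influenza A is expressed in budding yeast, where it slows growth. Cells are switched from glucose to 2% galactose medium (pH 6.0, -URA), treated with compound, and growth recovery is read at OD600.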
HCV inhibitor: HCV inhibition; Huh7.5.1 HCVcc-Cre infection, luciferase reporter, 44 h; Potency, µM (top dose mostly 41.8 µM), for the others: at the highest dose activity change, negative = inhibition, usual class: inhibitors; hit rate 3.4% among 340,000; AID 651820; note: % is set by controls: 0 for no effect and ±100 for the full control effect
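Infectious HCV cell culture screen: compound-treated cells (1,000/well, pre-plated 4 h) are infected with HCVcc-Cre at roughly 0.5 moi and grown 44 h. Infection is quantified by luciferase signal after 15 min substrate incubation at room temperature.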
Starred values were filed as active, the others as inactive; ? = inconclusive; / = no result given; [ ] = dose if it differs, or a comment. Unless noted, calls come from the whole dose curve; as a rule, active = well fitted curve in the direction sought with a large enough effect; inconclusive = small, poorly fitted or top-dose-only effect, or another doubt; inactive = no such curve, though single readings can be large; an effect the other way counts as inactive or inconclusive. Potency is the fitted concentration of half-maximal effect.

SMILES | SARS PLpro yeast | Pf growth 48h | Pf growth 96h | AMA1-RON2 inh | NS1 inh | HCV inhibitor
CC1CCC(NC(=O)c2cc3c(s2)CS(=O)(=O)C3)CC1 (centres undefined) | 1.0% | -8.9% | 11.7µM* | 17.5% | 4.9% | 12.3%
O=C(NC1=NCCS1)C1CCN(S(=O)(=O)c2ccccc2C(F)(F)F)CC1 | -1.4% | ? | ? | 13.8% | / | 14.6%
CCC(C)c1ccc(NC(=O)c2c([N+](=O)[O-])cnn2CC)cc1 (centres undefined) | -16.1% | -47.4% | 5.22µM* | -5.5% | -46.6% | -21.0%
O=C1/C(=C/c2ccc(Cl)cc2)SC(=S)N1CCC(=O)N1CCCCC1CCO (centres undefined) | 0.0% | -9.1% | 13.1µM* | -7.1% | -1.1% | ?
CCOc1ccc(Cn2nnc(C(=O)NCCc3ccc(Cl)cc3)c2N)cc1 | 6.2% | / | 5.22µM* | 1.7% | 9.9% | -4.9%
CCCC(=O)Nc1ccc(-c2nc3cc(C)ccc3o2)cc1 | -5.2% | 57.2% | / | -18.7% | -69.6% | 11.2µM*
O=C(N/N=C/c1ccncc1)c1cccc(N/N=C/c2ccncc2)c1 | 0.7% | -14.7% | ? | -0.4% | / | -6.6%
Cc1ccc(SCCC(=O)Nc2nccs2)cc1 | 4.0% | 3.6% | 12.5% | ? | / | 5.8%
CCN(CCCNC(=O)c1cn(CC)c2ccc(S(=O)(=O)N(C)C)cc2c1=O)c1cccc(C)c1 | -0.8% | ? | 169.6% | 4.0% | -32.8% | -26.6%
CCCc1cc(=O)[nH]c(SCC(=O)NCCC2=CCCCC2)n1 | -1.3% | -16.5% | 0.0% | 11.1% | / | 0.2%
CCCn1c(N)c(C(=O)CSc2nnc(-c3ccoc3C)n2C)c(=O)n(C)c1=O | 10.7% | ? | ? | 7.8% | / | 8.5%
O=S(=O)(c1ccc(NC(=S)NN=Cc2ccccc2O)cc1)N1CCCCC1 | / | / | / | 35.3% | / | ?
COc1ccc([C@H]2CC(=O)C=C(c3ccc(C)c4ccccc34)C2)cc1 | 4.8% | ? | 1.17µM* | 10.8% | / | 5.0%
OC1(C#CCN2CCCC2)CCCCC1 | -1.6% | 25.0% | ? | -0.2% | 10.6% | 5.5%
CCOc1cc(/C=C/C(=O)N(CC)CC(=O)NCc2cccs2)cc(Cl)c1OC | -6.0% | ? | -19.8% | 6.3% | / | ?
CCN1CCN(c2ccc(NC(=O)c3ccc4c(c3)[nH]c(=O)n4Cc3ccc(OC)cc3)cc2)CC1 | 17.9% | ? | 10.4µM* | ? | 5.2% | ?
Cc1sc(NC(=O)c2ccco2)c(C(c2cccnc2)N2CCN(C)CC2)c1C (centres undefined) | -3.1% | ? | ? | -13.1% | -11.4% | ?
O=C(Cn1ncc2c1-c1ccccc1OC2)N1CCN(Cc2ccc3c(c2)OCO3)CC1 | -0.5% | / | 4.65µM* | -4.5% | -22.4% | -19.7%
CC1CCCCN1S(=O)(=O)c1ccc(N(C(=O)c2cnccn2)C(C(=O)NC2CCCC2)c2cccs2)cc1 (centres undefined) | 4.2% | 13.1µM* | ? | 5.6% | -6.1% | ?
COc1ccc(-c2csc(NC(=O)CSCC(=O)Nc3cc(C)on3)n2)cc1 | -1.2% | 43.9% | 0.0% | 6.9% | / | ?
NC(=O)C1CCN(C(=O)/C(=C/c2ccccc2)NC(=O)c2ccccc2)CC1 | 0.5% | 66.0% | 33.2% | -3.6% | 2.3% | 7.9%
O=C(/C=C/c1cccs1)NC(=S)NNC(=O)c1ccccc1O | ? | ? | 18.4% | -70.2% | / | 22.4µM*
COc1ccc(CC2SC(=Nc3ccc(F)cc3)NC2=O)cc1 (centres undefined) | 0.2% | 2.94µM* | -25.0% | 1.4% | / | 3.4%
O=C(Nc1ccc(S(=O)(=O)N2CCCC2)cc1)c1cnccn1 | -0.9% | -11.6% | 66.3% | -3.3% | -0.6% | ?
CCCCN(C(=O)CSCc1c(C)noc1C)c1c(N)n(CCCC)c(=O)[nH]c1=O | 1.6% | ? | 6.8% | 19.2% | / | 23.4%
SMILES | SARS PLpro yeast | Pf growth 48h | Pf growth 96h | AMA1-RON2 inh | NS1 inh | HCV inhibitor
CC[N+]1(C)CCC(O)(c2ccc(OC)cc2)C(C(=O)c2ccc(OC)cc2)C1 (centres undefined) | / | / | / | 13.0% | / | ?
O=C(CSc1ncnc2c1cnn2-c1ccc(F)cc1)NC1CCCC1 | -0.6% | 49.3% | 36.3% | 53.5% | -6.6% | 6.31µM*
O=C(Nc1ccc(S(=O)(=O)N2CCN(Cc3ccccc3)CC2)cc1)c1cnccn1 | -3.5% | -6.3% | ? | 0.1% | -10.3% | 6.31µM*
COc1ccc(C2=NN(C(=O)c3ccccc3)C(c3ccc(OC)c(OC)c3)C2)c(O)c1 (centres undefined) | 1.2% | 10.4µM* | 10.4µM* | -4.4% | 2.3% | -26.8%
CCN(CC(=O)NCc1cccs1)C(=O)CCOc1ccccc1 | -0.8% | / | / | -20.3% | / | 2.9%
CCc1nnc(NC(=O)CCC(=O)N2CCC(Cc3ccccc3)CC2)s1 | 1.3% | -29.8% | 10.4µM* | 8.6% | -5.7% | 2.3%
CC1=C(C#N)C(c2cccnc2)C2=C(CC(c3ccc(Cl)cc3)CC2=O)N1 (centres undefined) | 11.8% | / | 6.57µM* | 1.2% | -8.5% | 8.3%
COc1cc(OC)c2c(-c3ccccc3)cc(=O)oc2c1C(CCN1CCCCC1)c1ccc2c(c1)OCO2 (centres undefined) | -0.3% | ? | 9.28µM* | -9.9% | 2.4% | ?
CC(=O)Nc1sc(C)c(C)c1C(=O)OCC(=O)N(C)c1c(N)n(Cc2ccccc2)c(=O)[nH]c1=O | -4.4% | ? | 13.0% | 14.5% | / | 15.6%
Cc1cc(C)nc(SC2=CS(=O)(=O)c3ccccc32)n1 | 6.7% | ? | -25.4% | 8.0% | -5.0% | -33.4%
CCN(CCNC(=O)CS(=O)(=O)Cc1nc(-c2cccc(OC)c2)oc1C)c1ccccc1 | -17.3% | -17.2% | ? | -18.2% | -39.4% | 22.4µM*
CC(C)(C)NC(=O)C(c1cc2ccccc2o1)n1c(-c2ccc(-c3ccccc3)cc2)nc2ccccc21 (centres undefined) | / | / | / | -23.3% | / | /
CCN1CCN(c2cc(C)c3cc(NC(=O)CCC(=O)N4CCN(c5ccccc5)CC4)ccc3n2)CC1 | 3.5% | ? | 77.4% | 0.5% | -8.0% | ?
C[C@H](CO)N1C[C@H](C)[C@@H](CN(C)S(=O)(=O)c2ccc(F)cc2)Oc2ccc(NC(=O)Nc3ccc(C(F)(F)F)cc3)cc2C1=O | -0.4% | / | / | -2.8% | / | 31.6µM*
O=C1C=C(c2ccc3ccccc3c2)C[C@@H](c2ccc(Cl)cc2)C1 | -0.1% | ? | 80.6% | -6.5% | / | -12.4%
Cc1nc2ccccc2c(=O)n1/N=C/c1ccc(C(C)C)cc1 | -3.1% | 41.6% | 50.5% | 3.6% | -6.7% | 25.1µM*
COc1ccc(CCN2CC(C(=O)N(C)CC(=O)Nc3ccc(Cl)c(C(F)(F)F)c3)CC2=O)cc1OC (centres undefined) | -2.0% | ? | ? | 40.0% | / | -9.9%
